High-throughput results: PubChem BioAssay, several laboratories
Sampled rows, rich in hits. Any-hit rate of the full collection: about 21%.
CYP2C19 inhib: blockers of cytochrome P450 2C19 activity – biochemical, luminescence, ADME assay, primary screen; CYP2C19 Supersomes, luciferin-H EGE luminescence, 30 min; inhibition, % at 5 µM; P33261; hit rate 21% among 96,000;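 active = CYP2C19 inhibition above a set limit at 5 µM in the primary screen, cut at about 50% in these data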
Target sequence (P33261 whole entry, looked up): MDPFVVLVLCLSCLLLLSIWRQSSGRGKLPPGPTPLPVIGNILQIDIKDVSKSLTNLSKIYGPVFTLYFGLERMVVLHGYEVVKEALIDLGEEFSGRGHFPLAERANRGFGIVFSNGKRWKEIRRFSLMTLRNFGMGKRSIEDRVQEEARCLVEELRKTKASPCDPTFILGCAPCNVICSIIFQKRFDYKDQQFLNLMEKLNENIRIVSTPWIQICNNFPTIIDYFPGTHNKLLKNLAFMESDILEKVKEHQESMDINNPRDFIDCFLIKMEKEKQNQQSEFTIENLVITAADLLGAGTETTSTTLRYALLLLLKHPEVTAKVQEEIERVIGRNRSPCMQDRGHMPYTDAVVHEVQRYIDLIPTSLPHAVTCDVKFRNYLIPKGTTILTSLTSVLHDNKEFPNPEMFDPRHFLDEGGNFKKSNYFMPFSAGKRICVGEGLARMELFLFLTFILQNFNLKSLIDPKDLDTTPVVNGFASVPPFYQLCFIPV
CYP2C19 act: human CYP2C19 activators, primary screen, biochemical, luminescence | Cytochrome P450 2C19 (Homo sapiens), P33261 | recombinant CYP2C19, luciferin-H EGE luminescence; hits give high values; 0 = fully inhibited enzyme, 1 = untreated enzyme | activation factor at 5 µM | 96,000 tested, under 10 active | AID 1025, 2008;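 active = activation factor of at least 2 at 5 µM in the primary screen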
CYP2C9 activ: human CYP2C9 activators, primary screen, biochemical, luminescence | recombinant CYP2C9, luciferin-H conversion; hits give high values; factor 1 = untreated enzyme, 0 = blocked | activation factor at 5 µM | hit rate 1.4% among 96,000 | Cytochrome P450 2C9 (Homo sapiens), P11712;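 active = activation factor of 2 or more for CYP2C9 at a 5 µM dose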
CYP2C9 inhib: blockers of cytochrome P450 2C9 activity – biochemical, luminescence, ADME assay, primary screen; hit rate 20% among 96,000; CYP2C9 Supersomes, luciferin-H conversion; AID 777, 2007; P11712; inhibition, % at 5 µM;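 active = blocking of liver enzyme CYP2C9 beyond about 50% at 5 µM, limit read from the data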
MRP-1 activ: H69AR viability gain despite doxorubicin, primary screen, MRP-1 activator project, H69AR cells, CellTiter-Glo; viability increase, % at 10 µM; hit rate 0.61% among 140,000; viability rescue; AID 799, 2007;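 active = viability gain under doxorubicin at or above a set limit, the compound median plus 3 SD, cut at about 4.7% in these data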;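 note: MRP-1 overexpressing cells given doxorubicin 25 µM after compound pretreatment; 18-22 h compound pretreatment then 72 h with doxorubicin before readout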
MRP reversal: reversal of MRP1-mediated doxorubicin resistance, primary screen, H69AR cells, doxorubicin co-treatment. H69AR cells + 2 uM doxorubicin, CellTiter-Glo, 72 h. differential viability (reversal), % at 10 µM. hit rate 0.04% among 85,000. AID 602, 2007;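 active = viability drop by adding the cancer drug above about 55%, with treated viability meeting a 40% cutoff, limit read from the data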;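 note: larger differential means the compound sensitizes cells more to doxorubicin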
Large screens that a line does not name were inactive.

CCCS(=O)(=O)Nc1cc(C(F)(F)F)ccc1OCCOC	CYP2C19 inhib 50
COc1ccc(-c2noc(CCC(=O)Nc3cccc(C)c3)n2)cc1	none
COc1ccc(-n2nnc3c(=O)n(Cc4cccc(C)c4)cnc32)cc1	CYP2C9 inhib 56
O=C(CSc1nnc(-c2cccnc2)n1Cc1ccco1)N1CCc2ccccc21	CYP2C19 inhib 56
O=C1c2oc3ccc(F)cc3c(=O)c2C(c2ccccc2)N1CC1CCCO1 (configuration not stated)	CYP2C9 inhib 62.5
COc1ccc(C2C(C#N)=C(N)OC3=C2C(=O)CC(C)C3)c(OC)c1OC (configuration not stated)	CYP2C9 inhib 58
CC(C)Sc1nc2c(c(=O)n1C)SC(C)C2 (configuration not stated)	none
CCOc1ccc(NC(=O)C(c2ccccn2)N(C(=O)CCl)c2ccc(F)cc2)cc1 (configuration not stated)	none (no result: CYP2C19 inhib, CYP2C19 act, CYP2C9 activ, CYP2C9 inhib, MRP reversal)
CCN1C(=O)/C(=C/c2ccc(C)s2)NC1=S	CYP2C9 inhib 59
CN(c1ccccc1C(=O)N1CCc2ccccc2C1)S(C)(=O)=O	CYP2C19 inhib 93.2, CYP2C9 inhib 83.5
Cc1ccc(NC(=O)c2ccc(Cn3cc([N+](=O)[O-])cn3)cc2)c(C)c1	none (no result: CYP2C19 inhib, CYP2C19 act, CYP2C9 activ, CYP2C9 inhib, MRP reversal)
O=C(Nc1ccccn1)C(=O)N1CCCCC1	none (no result: CYP2C19 inhib, CYP2C19 act, CYP2C9 activ, CYP2C9 inhib)
O=S(=O)(c1ccc(N2CCCC2c2nc3ccccc3s2)nc1)N1CCOCC1 (configuration not stated)	CYP2C19 inhib 89, CYP2C9 inhib 86
Cc1cccc(OCCN2CSC(=S)N(C)C2)c1	CYP2C19 inhib 79, CYP2C9 inhib 88
O=[N+]([O-])c1cc(/C=N\Nc2nccs2)ccc1O	none
NC(=O)c1c(NC(=O)CSc2nnc(-c3ccccc3)n2CC2CCCO2)sc2c1CCC2 (configuration not stated)	CYP2C19 inhib 80, CYP2C9 inhib 91
COc1ccc2sc(N3C(=O)C4CC=C(C)CC4C3=O)nc2c1 (configuration not stated)	CYP2C19 inhib 61, CYP2C9 inhib 80
COc1ccc(NC(=O)CN(c2ccc(C(C)C)cc2)S(=O)(=O)c2c(C)noc2C)cc1OC	CYP2C19 inhib 52
COc1cc2c3c(c1)C1(C(=O)N3C(C)(C)C=C2C)C(C#N)=C(N)Oc2cc(C)oc(=O)c21 (configuration not stated)	CYP2C19 inhib 55.2
CCOC(=O)c1nc[nH]c1C	none (no result: MRP reversal)
COCCCNc1nc(-c2ccncc2)nc2ccccc12	CYP2C19 inhib 78, CYP2C9 inhib 71
COc1ccc(CNC(=O)c2ccc(-c3ccccc3)cc2)cc1	none (no result: MRP reversal)
O=C(c1ccco1)N1CCN=C1SCc1cccc(F)c1	none
Cc1nn(CC(=O)Nc2cccc(S(N)(=O)=O)c2)c(C)c1[N+](=O)[O-]	none (no result: CYP2C19 inhib, CYP2C19 act, CYP2C9 activ, CYP2C9 inhib, MRP reversal)
O=C(Nc1cccc(-c2cnc3ccccc3n2)c1)c1cccc(NC(=O)c2ccco2)c1	CYP2C19 inhib 69.3, CYP2C9 inhib 75.4
CCN(CC)c1ccc2cc(S(=O)(=O)c3ccc(C)cc3)c(=O)oc2c1	none (no result: CYP2C19 inhib, CYP2C19 act, CYP2C9 activ, CYP2C9 inhib, MRP reversal)
CC1=NOC2(C1)N(C)c1ccccc1C2(C)C (configuration not stated)	CYP2C19 inhib 58
Cc1nn(C(C)(C)C)c(OC(=O)C2CCCC2)c1S(=O)(=O)c1ccccc1	none
CC1=CC(C)C2COC(c3ccc[n+](C)c3)C1C2C (configuration not stated)	none (no result: CYP2C19 inhib, CYP2C19 act, CYP2C9 activ, CYP2C9 inhib, MRP reversal)
CC(CCc1ccccc1)NC(=O)C(=O)NCCc1ccccc1 (configuration not stated)	none (no result: CYP2C19 inhib, CYP2C19 act, CYP2C9 activ, CYP2C9 inhib, MRP reversal)
O=S(=O)(Cc1ccccc1)N1CCC(c2nc(-c3cccs3)no2)CC1	CYP2C9 inhib 67.8
COC(C(=O)Nc1ccc(S(=O)(=O)Nc2ccc(F)cc2)cc1)c1ccccc1 (configuration not stated)	none (no result: CYP2C19 inhib, CYP2C19 act, CYP2C9 activ, CYP2C9 inhib, MRP reversal)
CCCOc1nc2c(c(=O)n(C)c(=O)n2C)n1Cc1cccc2ccccc12	none
Cc1cccc(-n2cnc(C(=O)N/N=C/c3ccccc3)c2)n1	none
CCC1Oc2ccc(C)cc2N(CC(=O)NCc2ccccc2OC)C1=O (configuration not stated)	CYP2C19 inhib 91 (no result: MRP reversal)
Clc1ccc(C2=Nn3c(nnc3-c3cccs3)SC2)cc1	none (no result: CYP2C19 inhib, CYP2C19 act, CYP2C9 activ, CYP2C9 inhib)
COc1cccc(N(C(=O)c2ccco2)C(C(=O)NC2CCCC2)c2cccnc2)c1 (configuration not stated)	CYP2C19 inhib 67, CYP2C9 inhib 65
Cc1ccc(OCCC(=O)NCCc2ccc(S(N)(=O)=O)cc2)cc1	none (no result: CYP2C19 inhib, CYP2C19 act, CYP2C9 activ, CYP2C9 inhib, MRP reversal)
CCOc1c(S(=O)(=O)N2CCCC2)ccc(Cl)c1Cl	CYP2C19 inhib 93
O=C(Nc1nnc(C2CC2)s1)c1cccc(S(=O)(=O)N2CC(c3ccccc3)CC2=O)c1 (configuration not stated)	none
Cc1[nH]n(-c2cccc(Cl)c2)c(=O)c1-c1ccccc1	none
Cc1ccc(C(NC(N)=O)c2ccccc2C)cc1 (configuration not stated)	CYP2C19 inhib 99
O=C(c1ccco1)N(CC1CCCO1)c1nc(-c2ccccc2)cs1 (configuration not stated)	CYP2C19 inhib 87, CYP2C9 inhib 85
CCN(CC(=O)Nc1ccc2c(c1)OCCO2)c1nc(-c2cccnc2)nc2ccccc12	CYP2C19 inhib 65.8, CYP2C9 inhib 56.4
COC(=O)c1sc2cc([N+](=O)[O-])cc(SCC(C)C)c2c1N	none (no result: CYP2C19 inhib, CYP2C19 act, CYP2C9 activ, CYP2C9 inhib, MRP reversal)
CC(C)Cn1cc(C(=O)NC2CCN(Cc3ccccc3)CC2)c2c3ccccc3n(C)c2c1=O	CYP2C19 inhib 57 (no result: MRP reversal)
CC(OC(=O)c1ccco1)C(=O)NCc1cccs1 (configuration not stated)	none (no result: CYP2C19 inhib, CYP2C19 act, CYP2C9 activ, CYP2C9 inhib)
CCOC(=O)C1=C(C)NC(=O)C(C#N)C1c1ccco1 (configuration not stated)	none
CCOC(=O)c1c(NC(=O)CN2CCN(C(=O)c3ccco3)CC2)sc2c1CCCC2	none (no result: CYP2C19 inhib, CYP2C19 act, CYP2C9 activ, CYP2C9 inhib)
O=c1[nH][nH]c(C(F)(F)F)c1C=NCc1cccc(Cl)c1	CYP2C19 inhib 68
Cc1cccc(C2NC(c3cccc(C)c3)C([N+](=O)[O-])C(C)(C)C2[N+](=O)[O-])c1 (configuration not stated)	none (no result: CYP2C19 inhib, CYP2C19 act, CYP2C9 activ, CYP2C9 inhib, MRP reversal)
COc1ccccc1CCNC(=O)CSc1nc(-c2ccco2)cc(C(F)(F)F)n1	none
CCCC(c1nnnn1Cc1ccc(OC)cc1)N1CCN(c2ccccc2)CC1 (configuration not stated)	CYP2C9 inhib 82.1
C=CCc1cc(C=O)cc(OC)c1OCc1c(Cl)cccc1Cl	none (no result: MRP reversal)
CCOCC(=O)Nc1cccc(OC)c1	none (no result: CYP2C19 inhib, CYP2C19 act, CYP2C9 activ, CYP2C9 inhib)
CC(=O)c1ccc(NC(=O)CSc2nnc(NC(=O)CN3CCOCC3)s2)cc1	CYP2C9 inhib 67
